# About 950 (1.4%) of roughly 69,000 compounds showed an effect of 50% or more. Only a selection was taken, and strong results are over-represented in it overall.
# Tested on: Mycobacterium tuberculosis
# Test: Cornell M. t heat shock assay; further: in the data most compounds retested in dose-response had high values
# Assay type: functional, organism-based
# Set-up: dose or concentration left out as unconfirmed
row,SMILES,Percent Effect
1,COc1ccc(CN(C(=O)C2CCCO2)c2ccncc2)cc1 (stereo not given),-11.42%
2,CC(C)COC(C)C(=O)NCCNS(C)(=O)=O (stereo not given),-20.75%
3,CNCC(=O)N1CCCC1c1n[nH]cc1-c1ccccc1F.Cl (stereo not given),-23.25%
4,Cc1cc(CN2C[C@H]3CC[C@@H]2CN(C2Cc4ccccc4C2)C3)on1,16.59%
5,O=CO.c1nc(CN2CCCC(Cc3ccc(NC4CCCC4)nn3)C2)c[nH]1 (stereo not given),20.05%
6,CCOC(=O)N1CCC(Nc2cc(CC)nc3c(C)c(C)nn23)CC1,-7.891%
7,N#Cc1ccc(C(=O)N2CC[C@H]3[C@@H]2CCC(=O)N3c2cccnc2)cc1.O=C(O)C(F)(F)F,0.7242%
8,COc1ccc(NC(=O)N2CCCC2c2ccco2)c(OC)c1 (stereo not given),74.57%
9,Cc1cccc(CN2CCC(NCC3CNc4cc(C)nn4C3)CC2)c1 (stereo not given),108.8%
10,CC(C)c1nc(CNC2CCCN(c3cccnn3)C2)no1 (stereo not given),-11.29%
11,CN(C)C(=O)N1C[C@@H]2CC[C@H](C1)N(C(=O)c1cccc(N(C)C)c1)C2,-44.86%
12,CN(Cc1nc2ccccc2c(=O)[nH]1)C1CC(=O)N(C2CC2)C1=O (stereo not given),51.11%
13,CCc1nnc(CN(C)c2nc(C(C)C)nc3c2cnn3C)o1,106.1%
14,Cc1c(NCc2cccc(C#N)c2)cccc1S(=O)(=O)NC1CC1,50.22%
15,CC(C)C[C@H](N)c1nnc(SCC(N)=O)o1.Cl,-14.25%
16,CC(Cn1cccn1)NCc1ccc(Cl)s1 (stereo not given),-2.882%
17,N#CC1CCCN(c2nc(-c3ccccc3)nc3c2CCNCC3)C1 (stereo not given),-9.181%
18,CC(C)(C)c1nc(CN2CCc3onc(-c4cccc(F)c4)c3C2)no1,31.99%
19,CC(C)CN1CCC2(CCCNC2)C1=O.Cl (stereo not given),-13.24%
20,Cc1ccc(C(=O)N2[C@@H]3CC[C@H]2CN(C)C(=O)C3)c(=O)[nH]1,-6.73%
21,O=C(CN1CCOC(CNc2cccnn2)C1)NCc1ccccn1 (stereo not given),-12.01%
22,CCC(CN1CCCC1)n1cncc1-c1cnn(-c2ccccc2)c1.Cl (stereo not given),-7.106%
23,CCOc1ccc(C(=O)CC(SC2CCCCC2)C(=O)O)cc1 (stereo not given),28.66%

row,SMILES,Percent Effect
1,COc1ncc(-c2cc(NC3CCCC3)nc3[nH]ccc23)c(OC)n1,102%
2,CSc1ccc(CNC(c2ccc(F)cc2)c2nccn2C)cc1 (stereo not given),112.9%
3,CCN1CCOCC2(CCCN(C(=O)c3ccncc3F)C2)C1.O=C(O)C(F)(F)F (stereo not given),-0.7478%
4,Cc1nc(CN2CCOCC3(CCN(c4cnccn4)CC3)C2)cs1.O=C(O)C(F)(F)F,-3.315%
5,Cc1cc(C[C@@H]2COC[C@H]2NCc2ccc(C(C)C)cc2)on1.O=C(O)CC(O)(CC(=O)O)C(=O)O,9.353%
6,CC/N=c1\c(NC(=O)C(C)(C)C)c(O)oc2ccccc12,-10.16%
7,Cn1cc(CN2C[C@H]3CCC[C@@]3(COc3ccccn3)C2)cn1.O=C(O)C(F)(F)F.O=C(O)C(F)(F)F,-2.585%
8,Cn1cc(C(NCc2ccc(F)cc2)c2cccc(F)c2)cn1 (stereo not given),-7.107%
9,Cn1ccnc1C(NCc1ccccc1)c1ccc(F)cc1 (stereo not given),113.8%
10,Cc1cnn(CCNCc2csc(-c3ccc(F)cc3)n2)c1,22.16%
11,Cc1ccc(C(=O)N2CCc3c(CN4CCCC4)nn(C)c3C2)cc1C.O=C(O)C(F)(F)F,-28.38%
12,O=C(O)C(F)(F)F.O=C(O)C(F)(F)F.O=C(O)C(F)(F)F.c1cncc(CN2CCCn3nnc(CN4CCCC4)c3C2)c1,-36.4%
13,CS(=O)(=O)N1CCC(Nc2ccc(C#N)c(C(F)(F)F)c2)CC1,-3.037%
14,COCC1CC2(CCN(Cc3ccncc3)CC2)CN1C(C)C.O=C(O)C(F)(F)F.O=C(O)C(F)(F)F.O=C(O)C(F)(F)F (stereo not given),-9.126%
15,COCCNC(=O)[C@@H]1C[C@@H]2CCN(c3ncccn3)C[C@H]2O1.O=C(O)C(F)(F)F,-37.39%
16,O=S(=O)(CCN1CCCC1Cn1cccn1)c1ccccc1 (stereo not given),15.63%
17,Cc1ccc(N2CCO[C@H]3CN(CC4CC4)C[C@H]32)nn1.O=C(O)C(F)(F)F.O=C(O)C(F)(F)F,-7.487%
18,CC(CNCc1ccc(Br)cc1)Oc1ccccn1.Cl (stereo not given),-4.228%
19,Cc1cnn(CC2CN(c3ncnc4ccsc34)CCO2)c1 (stereo not given),28.88%
20,O=C(O)C(F)(F)F.O=C1COC2(CCN(Cc3ccco3)CC2)CN1,-45.46%
21,COCCN1C[C@@H]2[C@@H](OC)CCN(C(=O)Cc3ccsc3)[C@@H]2C1.O=C(O)C(F)(F)F,-5.727%
22,Cc1ccsc1CN(c1nc(CCN)nc2ccccc12)C1CC1,91.12%
23,CS(=O)(=O)N[C@H]1CN(C(=O)c2cscn2)[C@@H]2CCCO[C@H]12,-7.446%

row,SMILES,Percent Effect
1,Cc1cnn(CC2CN(c3cnc4ccccc4n3)CCO2)c1 (stereo not given),103.1%
2,CSc1ccc(CNC(c2ccccc2)c2nccn2C)cc1 (stereo not given),105.2%
3,CN1CCCN(C(=O)c2ccc3c(c2)nc(N2CCOCC2)n3C)CC1,98.19%
4,CN1CCN(CC2CC2)C(=O)C12CCN(C(=O)CC(F)(F)F)CC2.O=C(O)C(F)(F)F,5.441%
5,Cc1nc(C(Cc2ccsc2)NC(=O)CN2CCOCC2)sc1C (stereo not given),-3.287%
6,O=C(NC(Cc1ccsc1)c1nccs1)C1CC1 (stereo not given),-16.41%
7,CCOCCCn1c(NC(=O)c2cnc(C)cn2)nc2ccccc21,28.96%
8,CCc1[nH]c2c(CNc3nc(C)cc(NC)n3)cc(C)cc2c1C,100.6%
9,CC(C)COC(=O)N1CC(=O)N(CCCc2ccccc2)CC(O)C1 (stereo not given),54.63%
10,CNc1cc(C)nc(N2Cc3cnn(Cc4ccc(F)cc4)c3C2)n1,-20.76%
11,CNC(=O)[C@@]12CCO[C@@H]1CCN(S(=O)(=O)c1cccnc1)C2.O=C(O)C(F)(F)F,3.091%
12,CCOc1ncccc1NC(=O)c1cccs1,-26.07%
13,CN1C(=O)CC(c2ccccc2)C12CCN(CC1CC1)CC2.O=C(O)C(F)(F)F (stereo not given),1.497%
14,Cl.O=C(Nc1nc2c(s1)CNCC2)C1CC1,12.02%
15,O=C(O)CC(O)(CC(=O)O)C(=O)O.OC1CCCN(Cc2ccnc(-c3cccnc3)n2)C1 (stereo not given),-5.175%
16,Cc1nc2[nH]cnc(NCCN3CCCC3)c-2n1,57.49%
17,Cc1cccc(CN2CCC3(CCN(c4ncccn4)CC3)C2=O)c1.O=C(O)C(F)(F)F,21.29%
18,CC(C)c1nc2c(n1C)CCN(Cc1cccc(OCC(N)=O)c1)C2,-13.93%
19,O=C(O)C(F)(F)F.O=C(O)C(F)(F)F.c1cncc(O[C@H]2CC[C@H]3[C@H]2OCCN3C2CCC2)c1,-41.43%
20,COCC(C)(CCO)NC(=O)Nc1cccc(Br)c1C (stereo not given),16.48%
21,CNC(=O)CN1CCCC12CCN(C(=O)c1ccc(F)cc1)CC2.O=C(O)C(F)(F)F,-33.92%
22,Cc1cc(C(=O)N2CCN(c3nc4ccccc4s3)CC2)no1,-15.49%
23,Cc1ccccc1OCC1CCCN(c2cc(N)nc(N)n2)C1 (stereo not given),94.51%

row,SMILES,Percent Effect
1,CN(Cc1ccco1)Cc1cncc2c1CCN(Cc1ccoc1)C2.Cl.Cl.Cl,-8.81%
2,O=C(O)C(F)(F)F.O=C(c1ccc[nH]1)N1CCc2onc(COc3cccnc3)c2C1,7.093%
3,Cn1ccnc1-c1nc(N2CCCCC2)ncc1-c1ccccc1F,-0.09407%
4,COc1ccc(CCC2CCCCN2)cc1.Cl (stereo not given),-16.14%
5,COCCN1CCC2(CC1)CN(C(=O)c1ccccc1)CCO2.O=C(O)C(F)(F)F,-8.433%
6,CC(C)N1CCCCC1c1nc(N(C)C)ncc1I.Cl (stereo not given),-21.57%
7,COCc1nn(C(C)C)c2c1CCN(Cc1nccs1)C2.O=C(O)C(F)(F)F,-16.62%
8,COc1cccc(CC(=O)N2CC[C@@H]3[C@H](CC2)N(C)CCS3(=O)=O)c1.O=C(O)C(F)(F)F,5.677%
9,CO[C@H]1C[C@@H]2CN(C(=O)c3cc4cccc(F)c4[nH]3)C[C@@H]2C1,17.75%
10,Cc1ccc(N2CCC3(CCN(C(=O)c4ccccn4)CC3)CC2)nn1.O=C(O)C(F)(F)F.O=C(O)C(F)(F)F,-19.27%
11,COC(=O)c1ccc(CN[C@@H]2COC[C@H]2Cc2cc(C)no2)cc1.O=C(O)CC(O)(CC(=O)O)C(=O)O,-21.34%
12,Cc1ccc(-c2nc(CNS(=O)(=O)N(C)C)[nH]c2-c2ccccn2)cc1,101.5%
13,Cl.O[C@@H]1CN(Cc2cccc(F)c2)CC[C@H]1NCc1ccccn1,14.29%
14,O=C(O)C(F)(F)F.O=C(c1ccccc1)N1CCOC2(CCN(Cc3cccs3)CC2)C1,-35.41%
15,CCCn1cnnc1CNC(=O)C1COc2cc(OC)ccc2C1 (stereo not given),-11.02%
16,CC(=O)N1C[C@@H]2CC[C@H](C1)N(S(=O)(=O)c1ccc(C#N)cc1Cl)C2,12.47%
17,Cc1nnc([C@]23COC[C@H]2CN(S(=O)(=O)c2cccnc2)C3)o1.O=C(O)C(F)(F)F,48.22%
18,Cc1ccc(NC(=O)C(C)N2CCCN(c3nccs3)CC2)c(C)c1 (stereo not given),58.85%
19,CN1CCC(c2n[nH]c3ncccc23)C1.O=CO (stereo not given),50.56%
20,O=C(c1ccccc1)N1C[C@@H]2CC[C@H](C1)N(S(=O)(=O)c1cccnc1)C2,-19.46%
21,Cc1nc(CN2CCCCC2Cn2cncn2)nc2ccccc12 (stereo not given),-16.52%

# From ChEMBL document CHEMBL3988442, “University of Dundee, Small-Polar-MMV Screening Library” (2021)
